PrPC surface inh – inhibitors of human cell surface prion protein PrPC | inhibition, % at 13.8 µM | TR-FRET read-out | 370,000 tested, 0.43% active | AID 720596; in the data active = inhibition above about 24%; note: 0% = median of the test wells and 100% = reference compound wells
3CLpro inhibitor – SARS-CoV 3CLpro protease inhibition | P0C6X7 | recombinant SARS-CoV 3CLpro, quenched FRET peptide cleavage | inhibition, % at 6 µM | 290,000 tested, 0.14% active; in the data active = inhibition above about 12%
GDH-TPI counter – counter-screen for M. tuberculosis FBA inhibitors: GDH-TPI coupled enzymes; GDH-TPI coupled enzyme counterscreen, NADH absorbance; inhibition, % at 4.8 µM; 360,000 tested, 1.2% active; AID 588335; in the data active = inhibition above about 30%;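 note: 0% = DMSO wells and 100% = wells lacking the enzyme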
Vc quorum ag – induces V. cholerae light production without autoinducers; V. cholerae BH1578 lux reporter, luminescence, 6 h; activation, % at 18.7 µM; 350,000 tested, 0.16% active; AID 588436; in the data active = activation mostly above about 9.7%, no sharp cut-off
Mtb FBA inh – Mtb fructose-bisphosphate aldolase inhibition; P9WQA3; purified M. tuberculosis FBA, fluorescence read-out; inhibition, % at 1 µM; 360,000 tested, 2.3% active; AID 588726; in the data active = inhibition above about 27%;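 note: 0% = vehicle and 100% = reference inhibitor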
Target sequence (P9WQA3 whole entry, looked up): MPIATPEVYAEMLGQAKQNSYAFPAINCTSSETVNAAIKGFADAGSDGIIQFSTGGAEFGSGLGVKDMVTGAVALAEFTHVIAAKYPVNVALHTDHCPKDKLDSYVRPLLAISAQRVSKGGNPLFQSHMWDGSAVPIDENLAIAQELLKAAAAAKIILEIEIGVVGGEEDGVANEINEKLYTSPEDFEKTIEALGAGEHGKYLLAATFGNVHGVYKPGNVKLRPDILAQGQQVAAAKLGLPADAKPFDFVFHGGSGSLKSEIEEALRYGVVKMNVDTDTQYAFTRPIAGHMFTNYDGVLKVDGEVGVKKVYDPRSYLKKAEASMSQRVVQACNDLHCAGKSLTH
Active calls of the source: *; i = inactive; . = no result given; + = active, no number. Most compounds without a hit are left out; they make up all but 3.9% or so of the library.

SMILES | PrPC surface inh | 3CLpro inhibitor | GDH-TPI counter | Vc quorum ag | Mtb FBA inh
COC(=O)c1ccc2nc(-c3ccc(C)cc3)c(Cc3ccccc3)n2c1 | 5 | . | . | . | .
CC1CCN(CCOc2ccc(OCc3ccccc3)cc2)CC1 | -5 | 5 | 10 | i | 1
O=c1c(N2CCOCC2)coc2ccccc12 | -3 | -3 | 9 | -1 | 9
CN(Cc1cnc2nc(N)nc(N)c2n1)c1ccc(C(=O)NC(CCC(=O)O)C(=O)O)cc1 (stereo not drawn) | -8 | . | 21 | i | 74*
N#Cc1c(N)c(C#N)c(-c2ccc3c(c2)OCO3)c2c1CCCC2 | 5 | . | 41* | -1 | 7
Cc1cc(/C=C(/C#N)C(=O)O)c(C)n1-c1cccc2ccccc12 | -7 | 9 | 41* | i | 6
CCOC(=O)CC(S(=O)(=O)c1ccccc1)S(=O)(=O)c1ccccc1 | -10 | . | 6 | i | 1
O=C(Nc1ccc([N+](=O)[O-])cc1)N1CCCCC1 | -3 | 1 | 45* | 0 | 2
O=C(O)CCC(=O)Nc1ccc(-c2nc3ccc(C(=O)c4ccccc4)cc3[nH]2)cc1 | 8 | 4 | 38* | -1 | 1
COc1cc(/C=N/NC(=S)Nc2cccc(S(=O)(=O)N(C)C)c2)ccc1O | 3 | 2 | 45* | 0 | 1
CC(C)C(=O)Nc1ccc2nn(-c3ccccc3)nc2c1 | 5 | -3 | 23 | -2 | +
CCCNC(=O)N1CC[C@H]2[C@@H]1c1cc(-c3ccc(F)cc3)ccc1N(C)[C@H]2CO | -11 | . | . | . | .
Cc1ccc(-c2nc(CNC(=O)c3ccco3)cs2)cc1 | 2 | 0 | -3 | -2 | 2
Cc1ccc(CNc2nc(N)c([N+](=O)[O-])c(NCc3ccccc3)n2)cc1 | 1 | 0 | 1 | -2 | 0
CC1S/C(=N/N=C/c2cccs2)NC1=O (stereo not drawn) | 0 | 1 | 42* | 0 | 0
O=C(CN1CCc2onc(-c3ccc(-n4cc(COc5ccc([N+](=O)[O-])cc5)nn4)cc3)c2C1=O)N1CCOCC1 | -9 | . | . | . | .
CCc1ccc2c(CSc3nnnn3C)cc(=O)oc2c1 | -2 | -1 | 34* | i | 8
c1ccc2c(c1)Cn1nnnc1-2 | . | -3 | -2 | 0 | 135*
Cc1cc(C(=O)NCC(=O)O)c(C)o1 | -5 | 6 | 6 | i | -2
COc1ccc(-c2c(C#N)c(N)nc3c2CCCC3)cc1OC | -2 | 0 | 19 | i | 4
Cc1cccc(-n2c(O)c(C=NC3CCS(=O)(=O)C3)c3ccccc3c2=O)c1C (stereo not drawn) | 1 | 1 | 31* | i | 2
Cc1c(CC(=O)N[C@H](C(=O)O)C(C)C)c(=O)oc2cc3c(cc12)CCC(C)(C)O3 | 2 | -3 | 23 | i | 153*
COc1ccc(-[n+]2c(-c3ccccc3)cc(-c3ccc(C)cc3)cc2-c2ccccc2)cc1 | 29* | -1 | 28 | 0 | 3
CCn1c(-c2ccc(N(C)C)cc2)nc2ccccc21 | 9 | 4 | 17 | i | +
COC(=O)Cc1c(C)c2ccc(OCC(=O)N(C)C3CCS(=O)(=O)C3)cc2oc1=O (stereo not drawn) | 1 | 5 | 17 | i | 114*
SMILES | PrPC surface inh | 3CLpro inhibitor | GDH-TPI counter | Vc quorum ag | Mtb FBA inh
CCOC(=O)c1[nH]c2cc3c(cc2c1NC(=O)CN1CCC(C)CC1)OCO3 | 3 | -2 | 29 | 7 | 153*
Cc1sc(=NC(=O)c2ccco2)n(C)c1-c1ccccc1 | 9 | 3 | 39* | -2 | 0
Clc1cccc(Cc2c(-c3cccc(Cl)c3)nc3ccc(Br)cn23)c1 | 24 | . | . | . | -1
Cc1ccc(C(C(=O)NCC2CCCO2)N(C(=O)c2snc(C(N)=O)c2N)c2ccc(F)cc2)o1 (stereo not drawn) | -8 | 0 | 5 | 0 | 9
Cc1cc(C(=O)N/N=C/c2ccc(O)c([N+](=O)[O-])c2)n[nH]1 | -4 | 1 | 43* | i | -9
CC(=O)c1ccc(Oc2ccc(C(C)=O)cc2)cc1 | -6 | -5 | -2 | 0 | -4
O=[N+]([O-])c1cccc(/C=C/c2nc[nH]c2[N+](=O)[O-])c1 | -12 | -2 | 42* | 0 | -11
COC(=O)c1cc(-c2c(C)oc3cc(OC(C)C)ccc3c2=O)c(C)o1 | 7 | 2 | 10 | 0 | 0
CN(C)CCNC(=O)/C(=C/c1ccc(-c2ccc(Cl)cc2)o1)NC(=O)c1ccccc1 | -14 | -4 | 16 | i | 4
CC(=O)OC1c2ccccc2C(=O)N1c1ccccc1C (stereo not drawn) | -2 | 0 | -3 | -1 | 1
Cc1cccc(/C=N\N=C\c2cccc(C)c2)c1 | 9 | 3 | 1 | -1 | 1
COc1cc(/C=C(\CC(=O)O)c2nc3ccccc3s2)cc(OC)c1O | -1 | -1 | 39* | i | 7
O=C(O)c1c(-c2ccccc2)oc2ccc(O)cc12 | -6 | 3 | -3 | i | 26
CCCN1CCN(C(=O)C2CCN(S(=O)(=O)c3c(C)noc3/C=C/c3ccc(C)cc3)CC2)CC1 | -6 | 1 | 32* | i | -2
Cc1nc2ccccc2c(=O)n1/N=C/c1ccc(O)cc1 | 4 | -2 | 29 | -2 | 0
O=C(CC(=O)OCc1ccccc1)OCc1ccccc1 | 8 | . | 8 | 0 | 4
COc1ccc(/C=N/Nc2ncnc(Cl)c2N)cc1OC | -16 | 1 | 16 | 0 | 2
COCCn1c(-c2ccccc2)nc(=S)c2c1CC(C)(C)OC2 | 3 | -8 | 37* | 0 | -3
CS(=O)(=O)Nc1ccc(C(=O)CC(=O)Nc2ccc([N+](=O)[O-])cc2)cc1 | -19 | -1 | 77* | i | 1
CC(C)(C)c1nnc(N/N=C/c2ccccc2O)n(N)c1=O | -1 | -5 | 36* | 0 | 0
CC12CCC(O)CC1=CCC1C2CCC2(C)C3=NN=CC3CC12 (stereo not drawn) | -4 | . | 3 | 1 | 1
CCc1nc2c(OCCC3CCCCC3)cccn2c1N(C)C(=O)c1ccc(OC)cc1 | 13 | . | -2 | 0 | -3
CCOc1ccc(-n2c([S-])c(C(=O)Nc3ccc(S(=O)(=O)N4CCOCC4)cc3)[n+]3cc(C(N)=O)ccc23)cc1 | 8 | 3 | 39* | 0 | 10
CCCCCCNC(=O)c1c(O)c2cccc3c2n(c1=O)CCC3 | -2 | 0 | 5 | 17* | 1
Clc1ccc(-c2ccc(C=Nc3ccc(N4CCOCC4)cc3)o2)cc1 | -13 | -1 | 32* | 2 | -4
Cc1c(CC(=O)NC(C)C)c(=O)oc2cc3c(cc12)CCC(C)(C)O3 | -1 | 4 | 22 | 2 | +

Screening data (PubChem BioAssay)
